These results are taken from PubChem BioAssay (NCI).

Molecules are shown by their SMILES. This is part of a sample that, as a whole, favours compounds with a hit. Of some 83,000 tested, about 20% had one in any assay.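 Method: cells in 96-well plates; compound added at one concentration; 48 h incubation; percent growth measured; values under 10 scored active.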 Values without a mark were called inactive. Active and inactive are the calls of the source.

Some test systems named below: T-47D breast; BT-549 breast; MDA-MB-435 melanoma; SW-620 colon; MCF7 breast; HCT-116 colon; HCC-2998 colon; KM12 colon.
Holding throughout (assay): NCI-60 one-dose screen, 48 h (100 = growth as untreated, 0 = no growth, -100 = all killed)
Holding throughout (conditions): 10 µM unless noted

Take `N#CN1CCC[C@H]1C(=O)N1CCc2c(-c3[nH]nc4ncccc34)cccc21`: the growth was 13% in the experiment with T-47D breast; -37.6% (active) in the experiment with BT-549 breast; -61.6% (active) with MDA-MB-435 melanoma; 15.1% in the experiment on SW-620 colon; 5.76% (active) in the experiment on MCF7 breast; -19.6% (active) in the experiment with HCT-116 colon. Further, the growth in the experiment with HCC-2998 colon is -6.99% (active); in the experiment with KM12 colon, -14% (active).
As for `CC(O)CN(CC(C)O)c1ccc2c(c1)Cc1cc([N+](=O)[O-])ccc1-2` (stereo not drawn), the growth was 109% in the experiment with T-47D breast; 101% in the experiment on BT-549 breast; 98.7% with MDA-MB-435 melanoma; 99% in the experiment on SW-620 colon; 99.2% in the experiment with MCF7 breast; 89.6% in the experiment with HCT-116 colon. The growth with HCC-2998 colon is 95.1%; with KM12 colon, 85.3%.
Take `CCOc1cc2ncc(C#N)c(Nc3ccc(OCc4cccc(F)c4)c(Cl)c3)c2cc1NC(=O)CCCCC1CCSS1` (stereo not drawn): the growth with T-47D breast was 64.4%; with BT-549 breast, 98.5%; in the experiment with MDA-MB-435 melanoma it was 99%; in the experiment on SW-620 colon, 99.4%; in the experiment with MCF7 breast, 58.8%; in the experiment with HCT-116 colon, 75.6%. Besides, the values for the growth with HCC-2998 colon and with KM12 colon were 105% and 82.8%, respectively.
`CCOC(=O)c1c(C(=O)OCC)c2cc(-c3ccn4c(C(=O)c5ccccc5)c(C(=O)OCC)c(C(=O)OCC)c4c3)ccn2c1C(=O)c1ccccc1`: the growth is 82.5% with T-47D breast; 93.4% in the experiment with BT-549 breast; 99.9% in the experiment with MDA-MB-435 melanoma; 105% in the experiment on SW-620 colon; 92.9% with MCF7 breast; 103% in the experiment with HCT-116 colon. Besides, the growth with HCC-2998 colon was 95.2%; in the experiment on KM12 colon, 87.7%.
In the case of `Oc1cccc2ccc(N/N=C/c3cc(CN4CCOCC4)c(O)c4ncccc34)nc12`, the growth in the experiment with T-47D breast was 26.9%; with BT-549 breast, 18.4%; in the experiment on MDA-MB-435 melanoma it was 23.8%; in the experiment on SW-620 colon, 26.2%; in the experiment with MCF7 breast, 18.6%; with HCT-116 colon it was 23.5%. Further, the figures for the growth in the experiment with HCC-2998 colon and in the experiment on KM12 colon were 26.6% and 13.7%, respectively.
As to `COc1cccc(-c2nc3sccn3c2-c2ccnc(NCCNS(=O)(=O)c3ccccc3)c2)c1`, the growth is -18.3% (active) in the experiment on T-47D breast; 6.29% (active) in the experiment with BT-549 breast; 22.6% in the experiment with MDA-MB-435 melanoma; 40.8% in the experiment with SW-620 colon; 27.4% in the experiment on MCF7 breast; 18.5% with HCT-116 colon. The growth was 53.2% with HCC-2998 colon and 22.2% in the experiment with KM12 colon.
Regarding `O=C1C=CC(=O)N1c1ccc2c(c1)Cc1cc(F)ccc1-2`, the growth in the experiment with T-47D breast was 103%; in the experiment on BT-549 breast, 105%; with MDA-MB-435 melanoma, 102%; in the experiment with SW-620 colon it was 98.1%; in the experiment on MCF7 breast, 90.2%; in the experiment with HCT-116 colon, 94.3%. The growth was 93.3% in the experiment with HCC-2998 colon and 102% in the experiment with KM12 colon.
With `CC(=O)c1cc2c(N)c(C(=O)Nc3cccc4ccccc34)sc2nc1C`, the growth in the experiment on T-47D breast was 42.7%; in the experiment with BT-549 breast, 46.5%; in the experiment with MDA-MB-435 melanoma it was -34% (active); in the experiment with SW-620 colon, 17.8%; with MCF7 breast it was 22.1%; in the experiment with HCT-116 colon, 29.3%. Also, the results for the growth in the experiment with HCC-2998 colon and in the experiment on KM12 colon were 37.1% and 22%, respectively.
`COc1ccc(-c2cc(-c3ccc(Nc4ccnc5cc(Cl)ccc45)cc3)nc(N3CCOCC3)n2)cc1`: the growth with T-47D breast was -23% (active); in the experiment with BT-549 breast, 45.8%; in the experiment on MDA-MB-435 melanoma, 10.1%; with SW-620 colon it was 8.98% (active); in the experiment on MCF7 breast, 22.7%; in the experiment with HCT-116 colon, 52.8%. In addition, the growth in the experiment on HCC-2998 colon is 98.8%; with KM12 colon, 44.9%.
On to `C=CC(=O)Nc1cccc(-c2nc(SC)nc(NCCc3ccc(OC)c(OC)c3)c2C#N)c1`, for which the growth with T-47D breast was 8.57% (active); in the experiment with BT-549 breast, 25%; with MDA-MB-435 melanoma, 24.2%; in the experiment on SW-620 colon it was 80.8%; with MCF7 breast, 16.5%; in the experiment with HCT-116 colon, 31.4%. The growth in the experiment on HCC-2998 colon was 87.1%; in the experiment on KM12 colon it was 64.6%.
Regarding `O=C1c2ccccc2C(=O)c2c(N=Nc3[nH]c(=S)[nH]c3O)cccc21`, the growth in the experiment on T-47D breast was 21.8%; in the experiment on BT-549 breast, 34.3%; in the experiment with MDA-MB-435 melanoma it was -67.7% (active); with SW-620 colon, 18%; in the experiment on MCF7 breast it was 18.7%; in the experiment on HCT-116 colon it was 20.1%. The values for the growth in the experiment with HCC-2998 colon and with KM12 colon were 29.9% and 17%, respectively.
Consider `C[n+]1ccccc1/C=C/c1ccc2cccc(O)c2n1`, for which the growth is 97.6% in the experiment on T-47D breast; 97.6% in the experiment on BT-549 breast; 114% in the experiment on MDA-MB-435 melanoma; 52.1% in the experiment with SW-620 colon; 97.3% in the experiment with MCF7 breast; 97% with HCT-116 colon. The growth in the experiment with HCC-2998 colon is 95.2%; with KM12 colon, 41.1%.
`O=C(Oc1cccnc1)c1ccsc1Nc1ccnc(C(F)(F)F)c1`: the growth was 72.7% in the experiment on T-47D breast; 45% in the experiment on BT-549 breast; 82.6% in the experiment with MDA-MB-435 melanoma; 21% in the experiment on SW-620 colon; 58.2% in the experiment with MCF7 breast; 9.98% (active) with HCT-116 colon. Further, the growth with HCC-2998 colon is 114%; with KM12 colon it was 41%.
In the case of `C(=N/Nc1ncc(-c2cc3cc(-c4ccccc4)ccc3o2)s1)/c1cccs1`, the growth was 100% with T-47D breast; 110% with BT-549 breast; 95.9% in the experiment on MDA-MB-435 melanoma; 99.7% with SW-620 colon; 89.7% in the experiment with MCF7 breast; 91.5% in the experiment with HCT-116 colon. For the same compound, the results for the growth in the experiment on HCC-2998 colon and with KM12 colon were 100% and 97%, respectively.
`N#Cc1c(N)n(CCNC(=O)c2ccccc2)c2nc3ccccc3nc12`: the growth was 95.4% in the experiment on T-47D breast; 140% in the experiment on BT-549 breast; 95.9% in the experiment with MDA-MB-435 melanoma; 123% in the experiment on SW-620 colon; 109% with MCF7 breast; 102% with HCT-116 colon. The growth in the experiment with HCC-2998 colon is 97.4%; in the experiment with KM12 colon, 114%.
For the compound `N#CCCN=Nc1c(O)[nH]c2ccc([N+](=O)[O-])cc12`, the growth was 93.1% with T-47D breast; 107% with BT-549 breast; 111% in the experiment with MDA-MB-435 melanoma; 99.9% with SW-620 colon; 86.8% in the experiment on MCF7 breast; 96.5% in the experiment with HCT-116 colon. In addition, the results for the growth with HCC-2998 colon and in the experiment with KM12 colon were 111% and 101%, respectively.
